# Screens: PubChem, National Center for Advancing Translational Sciences (NCATS)
# An excerpt weighted towards active compounds, which were near 11% of everything screened.
# JMJD2A Tudor inh: qHTS Assay for Inhibitors of JMJD2A-Tudor Domain; Lysine-specific demethylase 4A (Homo sapiens), O75164; AlphaScreen JMJD2A-Tudor / H3K4me3 peptide binding; Potency, µM (titrated, usually from 114 µM), for inactives: at the top dose activity change, negative = inhibition, most hits filed as inhibitors; 390,000 compounds, 4.4% hits; AID 504339, 2011; note: % is set by controls: 0 for no effect and ±100 for the full control effect; nearly all actives have a fitted effect of over 50% in size
# HP1b binding inh: HTS for Inhibitors of HP1-beta Chromodomain Interactions with Methylated Histone Tails; AlphaScreen HP1-beta / biotin-H3K9me3 peptide binding; 390,000 compounds, 0.56% hits; Chromobox protein homolog 1 (Homo sapiens), P83916; Potency, µM (highest dose often 114 µM), without a hit: at the top dose activity change, negative = inhibition, usual class: inhibitors; AID 540317, 2011; note: nearly all actives have a fitted effect of over 70% in size
#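 HP1-beta protein (50 nM final) preincubated 30 min at room temperature with biotinylated H3(1-18)K9me3 peptide (50 nM) in PBS pH 7.4, 0.01% Tween-20, then compound added for 30 min. AlphaScreen streptavidin donor/nickel chelate acceptor beads (10 ug/mL final), 30 min dark, luminescence read.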
# G9a inh: qHTS Assay for Inhibitors of Histone Lysine Methyltransferase G9a. G9a H3K9 monomethylation, AlphaScreen, 2 h. 350,000 compounds, 8.8% hits. Potency, µM (series often up to 102 µM), without a hit: top-dose activity, negative = inhibition, actives largely listed as inhibitors. AID 504332, 2011; note: % is set by controls: 0 for no effect and ±100 for the full control effect; nearly all actives have a fitted effect of over 75% in size
#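 Enzyme 20 nM + cpd, 15 min RT; add b-H3K9 pep 500 nM / SAM 20 uM; 2 h RT; anti-H3K9me1 Ab 0.5 ug/mL + SA donor / anti-rabbit acceptor beads 20 ug/mL each, 10 min; AlphaScreen read.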
# BAZ2B inh: qHTS Assay for Inhibitors of BAZ2B; Bromodomain adjacent to zinc finger domain protein 2B (Homo sapiens), Q9UIF8; AlphaScreen BAZ2B-H3K14Ac peptide displacement; Potency, µM (top dose mostly 114 µM), without a hit: at the highest dose activity change, negative = inhibition, actives largely listed as inhibitors; 360,000 compounds, 4.4% hits; AID 504333, 2011; note: % is set by controls: 0 for no effect and ±100 for the full control effect; nearly all actives have a fitted effect of over 60% in size
#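 AlphaScreen displacement of biotin-H3(5-23)K14Ac peptide (50 nM final) from BAZ2B (50 nM final) in PBS pH 7.4, 0.01% Tween-20; complex preformed 30 min RT, then compounds (top 110 uM) 30 min RT, beads 20 min dark.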
# L3MBTL1 block: qHTS Assay for the Inhibitors of L3MBTL1 | Lethal(3)malignant brain tumor-like protein 1 (Homo sapiens), Q9Y468 | 230,000 compounds, 0.66% hits | Potency, µM (top dose mostly 57.1 µM), inactives show at the top dose activity, negative = inhibition, actives largely listed as inhibitors | AlphaScreen L3MBTL1–H3K9me1 peptide binding; note: % is set by controls: 0 for no effect and ±100 for the full control effect; nearly all actives have a fitted effect of over 60% in size
# Target sequence (Q9Y468 whole entry, looked up): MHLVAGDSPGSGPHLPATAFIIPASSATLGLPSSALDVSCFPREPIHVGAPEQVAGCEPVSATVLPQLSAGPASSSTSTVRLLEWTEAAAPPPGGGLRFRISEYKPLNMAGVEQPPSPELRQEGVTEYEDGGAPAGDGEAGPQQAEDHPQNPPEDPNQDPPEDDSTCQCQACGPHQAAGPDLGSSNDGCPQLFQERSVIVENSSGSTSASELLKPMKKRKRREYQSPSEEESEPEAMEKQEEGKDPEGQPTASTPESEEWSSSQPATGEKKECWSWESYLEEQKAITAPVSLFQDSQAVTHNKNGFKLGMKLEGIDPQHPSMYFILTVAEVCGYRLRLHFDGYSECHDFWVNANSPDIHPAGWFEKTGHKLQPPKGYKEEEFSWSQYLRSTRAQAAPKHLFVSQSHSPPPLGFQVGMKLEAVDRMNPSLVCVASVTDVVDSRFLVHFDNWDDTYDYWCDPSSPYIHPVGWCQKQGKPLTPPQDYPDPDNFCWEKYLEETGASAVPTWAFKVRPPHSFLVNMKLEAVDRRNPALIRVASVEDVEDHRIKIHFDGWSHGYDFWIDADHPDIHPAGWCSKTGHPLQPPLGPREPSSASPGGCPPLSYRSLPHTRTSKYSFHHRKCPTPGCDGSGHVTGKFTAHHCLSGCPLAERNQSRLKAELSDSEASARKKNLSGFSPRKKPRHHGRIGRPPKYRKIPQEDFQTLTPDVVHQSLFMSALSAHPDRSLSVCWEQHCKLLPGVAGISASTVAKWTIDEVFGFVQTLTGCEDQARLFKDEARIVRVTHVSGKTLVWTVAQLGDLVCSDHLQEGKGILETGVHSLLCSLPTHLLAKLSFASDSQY
#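 AlphaScreen assay: L3MBTL1 (50 nM final) was preincubated 30 min at room temperature with biotinylated H3(1-15)K9me1 peptide (75 nM final), then 30 min with library compounds; streptavidin donor and nickel chelate acceptor beads (10 ug/mL final) added, 30 min dark.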
# Numbers without * were called inactive; ? = inconclusive; / = not tested or not shown; ! = not active in a repeat; [ ] = remark or other dose. Calls come from the whole dose curve; as a rule, active = well fitted inhibition curve with a large enough effect; inconclusive = small, poorly fitted or top-dose-only effect; inactive = no such curve, though single readings can be large or run the other way. Potency is the fitted concentration of half-maximal effect.
SMILES,JMJD2A Tudor inh,HP1b binding inh,G9a inh,BAZ2B inh,L3MBTL1 block
Cc1cc2c(n1-c1ccc(Cl)cc1)CC(C)(C)CC2=O,?,-7%,-9%[12.7 µM],?,/
O=C1Cc2cc(S(=O)(=O)N3CCN(c4ccc(O)cc4)CC3)ccc2N1,126µM*,/,/,/,/
COc1cccc(C(=O)OCC(=O)NC(C)CCc2ccccc2)c1O (stereo not drawn),-10%,68%,8%,8%,/
COc1ccc(-c2onc(C)c2C)cc1S(=O)(=O)Nc1cccc(C#N)c1,-4%,22%,-3%[59 µM],0%,/
COc1ccc(NC(=O)C(OC(=O)CNC(=O)c2ccccc2)c2ccccc2)cc1F (stereo not drawn),-23%,/,/,/,/
C/C(=N\Nc1ccc(Cl)c(C(=O)O)c1)c1cccc([N+](=O)[O-])c1,-22%,51%,16µM*,-33%,-17%
O=C(c1ccccc1)c1cccc(NC(=O)c2ccc(Br)o2)c1,-19%,5%,45µM*,-39%,/
O=C(Nc1cccc(F)c1)c1ccc2oc(=O)n(Cc3ccccc3)c2c1,-9%,17%,34%[59 µM],-6%,/
O=C(Nc1ccc(F)c(Cl)c1)N1CCC(CN2CCc3ccccc3C2)CC1,-20%,3%,-40%[59 µM],-8%,/
Cc1ccc(C(=O)Nc2ncn[nH]2)cc1,?,49%,?,50µM*,-11%
Cc1ccc(/C=C2\SC(=S)N(CCCC(=O)Nc3cccc(C(=O)O)c3)C2=O)cc1,40µM*,?,56%,-25%,/
Cc1ccc2[nH]c3c(N4CCN(Cc5ccc6c(c5)OCO6)CC4)ncnc3c2c1,/,/,50µM*,?,-3%
Cc1ccc(NC(=O)CN2CCN(C(=O)c3ccco3)CC2)cc1S(=O)(=O)N(C)C,6.3µM*,?,/,/,/
O=C(CSc1oc(-c2ccco2)nc1S(=O)(=O)c1ccc(Cl)cc1)Nc1ccc(F)cc1,-6%,40%,?,-2%,/
CCOc1ccccc1C1C(C#N)=C(N)SC(N)=C1C#N,79µM*,1%,?,2%,-3%
CCOC(=O)/C=C(\C)Sc1cc(=O)oc2ccccc12,-8%[57.1 µM],107%,14%[59 µM],27%,19%
COc1ccc(S(=O)(=O)c2c(Nc3c(C)cccc3C)sc(C(=O)c3ccc(F)cc3)c2N)cc1,?,6%[57 µM],0%[59 µM],-31%,/
CCCNC(=O)CN1C(=O)COc2ccc(S(=O)(=O)N3CCC(C)CC3)cc21,8%,34%,0%[59 µM],3%,/
Cc1cc(C)cc(NC(=O)C2CCN(S(=O)(=O)c3cccc(-c4noc(C)n4)c3)CC2)c1,-22%,19%,-10%[59 µM],-32%,/
CCCCn1c(N)c(N(CC)C(=O)c2ccc(C#N)cc2)c(=O)[nH]c1=O,-2%,32%,50µM*,2%,/
CCN(CC)CCCN1C(=O)C(=O)/C(=C(/O)c2ccc(OC)cc2)C1c1ccco1 (stereo not drawn),10%,13%,/,/,/
CC(/C=N/n1c(-c2ccco2)n[nH]c1=S)=C\c1ccco1,45µM*,?,1.4µM*,?,-21%
CCOC(=O)c1ccc(N2C(=O)CC(Sc3ncccn3)C2=O)cc1 (stereo not drawn),-7%,47%,?,-12%,-1%
Cc1nc2ccc(NC3=NCCCCC3)cc2s1,3.5µM*,?,5.6µM*,?,1%
CCc1cc2cc(C)ccc2nc1SCC(=O)N1CCN(C(=O)c2ccco2)CC1,?,-8%,?,?,-10%
SMILES,JMJD2A Tudor inh,HP1b binding inh,G9a inh,BAZ2B inh,L3MBTL1 block
C#CCOCCOCCOCCNc1nc(N2CCN(C(=O)[C@H](CCCCN)n3cc(CN)nn3)CC2)nc(N2CCN(C(=O)[C@H](CCC(=O)O)n3cc([C@@H](N)CCSC)nn3)CC2)n1,89µM*,6%,/,/,0%
Cc1cccc2c1cnn2C(=O)Nc1ccc(Br)cc1F,10%,24%,35µM*,-6%,/
O=[N+]([O-])c1nn(-c2ccc3c(c2)OCCO3)n(O)c1=Nc1ccccc1,45µM*,-34%,?,40µM*,-28%
Nc1nc(C2CC(=O)OC23CCCCC3)cs1 (stereo not drawn),2%,14%,2%[59 µM],-2%,16%
COc1ccc2c(c1)[nH]c1c(N3CCN(Cc4ccc5c(c4)OCO5)CC3)ncnc12,?,-27%,/,45µM*,-12%
O=C(Nc1ccc(N2CCOCC2)cc1)C1CCCCC1,-7%,12%,-29%[59 µM],1%,/
CCC(C(=O)C(C)C(O)C(C)CCc1ccc(C)c(O)c1C(=O)O)C1OC(CC)(C2CC[C@@](O)(CC)C(C)O2)CC1C (stereo partly drawn),/,/,-3%[2.33 µM],/,/
O=C(C1CC(c2ccc(F)cc2)=NO1)N1CCc2ccccc2C1 (stereo not drawn),-22%,26%,14%,3%,/
CCCCCC(=O)NNC(=S)NC(=O)c1ccccc1[N+](=O)[O-],-13%,21%,-42%,-29%,-1%
O=c1[nH]c(=O)n(-c2ccccc2)c2c1C(C(F)(F)F)(C(F)(F)F)N=C(C1CCCCC1)N2,89µM*,4%,23%[59 µM],-2%,1%
COc1cc(C(=O)NCC2(N(C)C)CCCCC2)ccc1OCc1ccccc1,-14%,-3%,?,-22%,/
Cc1nc2ccc(NC(=S)NC3CC3)cc2nc1C,-17%,22%,-14%[59 µM],0%,5%
COC(=O)Cn1cc(C(=O)C2CC2)c2ccccc21,5%,16%,11%[12.7 µM],1%,8%[11.4 µM]
C[C@H](Cc1ccc(O)c(O)c1)[C@@H](C)Cc1ccc(O)c(O)c1,/,/,0.79µM*,/,/
Cc1c(C(=O)N(Cc2ccncc2)CC2CCCO2)oc2c(F)cccc12 (stereo not drawn),-21%,28%,/,-9%,/
CCc1c(C)sc(NC(=S)Nc2cccnc2)c1C(=O)OC,-7%[57.1 µM],10%,45µM*,13%,-12%
COc1ccc(O)c(-c2c(-c3ccc(Cl)cc3)n[nH]c2C)c1,?,-32%,25µM*,?,-21%
O=C1OC(c2ccccc2)=N/C1=C\C=C\c1ccco1,?,-17%,/,?,?
COCCN1C(=O)C(=O)/C(=C(/O)c2cccc(OC)c2)C1c1ccco1 (stereo not drawn),?,4%,/,79µM*,?
COc1ccc(NC(=O)CN(c2ccccc2OC)S(C)(=O)=O)c(OC)c1,-7%,25%,-1%[59 µM],3%,/
Fc1ccc(Br)cc1C1C=C(c2ccc(Br)cc2)Nc2ncnn21 (stereo not drawn),-28%,28%,23%[12.7 µM],-7%,/
